# About 83,000 compounds went through this panel and 20% of them were active in at least one assay; those are over-represented in the sample as a whole.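 Single-dose data. Exposure time 48 hours. Values below 10 considered active.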 A number with no mark means an inactive call. Activity calls are given as the source filed them.
# Experiments:
# Experiment in all cases: NCI-60 one-dose screen, 48 h (100 = growth as untreated, 0 = no growth, -100 = all killed)
# Details in all cases: 10 µM unless noted
# T-47D breast = system: T-47D breast
# BT-549 breast = system: BT-549 breast
# MDA-MB-435 melanoma = system: MDA-MB-435 melanoma
# SW-620 colon = system: SW-620 colon
# MCF7 breast = system: MCF7 breast
# HCT-116 colon = system: HCT-116 colon
# HCC-2998 colon = system: HCC-2998 colon
# KM12 colon = system: KM12 colon
SMILES,growth (T-47D breast),growth (BT-549 breast),growth (MDA-MB-435 melanoma),growth (SW-620 colon),growth (MCF7 breast),growth (HCT-116 colon),growth (HCC-2998 colon),growth (KM12 colon)
CC(C)CSc1nc(NN)c(C#N)c(-c2ccc(F)cc2)n1,66.7%,85.3%,78.9%,91.9%,73.8%,68.9%,54.4%,58.1%
O=c1[nH]c(Nc2ccc(S(=O)(=O)O)cc2)nc2nc(Nc3ccc(NC(=S)Nc4ccccc4)cc3)nc(-c3ccc(O)cc3O)c12,90.7%,152%,111%,107%,107%,109%,112%,95.2%
COc1cc(NC(=O)SC2=NCCS2)cc(OC)c1,87.2%,95.4%,113%,95.8%,94.1%,108%,114%,106%
Cc1ccc(-c2nc(C#N)c(S(=O)(=O)n3nc(-c4ccccc4)cc3N)o2)cc1,18.2%,96.8%,100%,31.8%,79.5%,63%,112%,107%
CCN(CC)c1ccc(C(=N)c2ccc(N(CC)CC)cc2)cc1,-27.9% (active),8.11% (active),-35.2% (active),-21% (active),-18.9% (active),-60.1% (active),-74.5% (active),-38.2% (active)
COc1ccc(/C=C2\Oc3cc(OCCCN4CCCC4)ccc3C2=O)c(OC)c1,99%,95.4%,97%,33.5%,44.4%,10.6%,86.3%,67.1%
CC(=O)c1cc2c(N)c(C(=O)Nc3cccc4c3OCCO4)sc2nc1C,56%,103%,24.1%,95.1%,94.9%,96.4%,95%,98.7%
CN(C)c1oc(C2OC2c2ccccc2)nc1C#N (stereo not drawn),89.5%,95.6%,101%,94.3%,90.5%,90.2%,97.3%,103%
CN(C)c1cccc2c(S(=O)(=O)/N=C(\N)Nc3nc4ccccc4s3)cccc12,39.6%,47.5%,-11.5% (active),31%,29.6%,42.4%,70.4%,35.7%
COc1ccc(-c2cn(-c3cccc(C(=O)/C=C/c4cc(OC)c(OC)c(OC)c4)c3)c(=O)[nH]2)cc1OC,62.9%,85%,83.2%,94.5%,53.3%,63.6%,103%,70.9%
c1ccc(-c2cn(-c3ccccc3)c(-c3ccccc3)n2)cc1,67.5%,72.5%,72.6%,23.2%,-31.1% (active),-91.4% (active),92.3%,11.8%
S=C(S)NCCc1c[nH]c2ccccc12,88%,92.6%,103%,101%,94.4%,96.1%,115%,96.7%
CCOC(=O)C1=C(C)NC(C)=C(C(=O)OCC)C1(C)C,95%,93.6%,116%,117%,98.9%,100%,108%,118%
C=C1CCC2C3(C)COC(c4ccc(N(C)C)cc4)OC3CCC2(C)C1C/C=C1/C(=O)OCC1O (stereo not drawn),52.1%,46.4%,7.31% (active),26%,29.5%,21.6%,112%,54.6%
C=C1C(=O)O[C@@H]2[C@@H]3O[C@@](C)(CC/C=C(\C)CCC[C@@H]2C)[C@H](O)C[C@@H]13,50.9%,19.1%,19.2%,33.5%,36.3%,-4.01% (active),97.5%,75.8%
COc1ccc(C2C=C(c3ccc(Cl)cc3)N=C3SC=C(C)N32)c(Br)c1 (stereo not drawn),39.3%,19.7%,9.2% (active),24.2%,10.2%,16%,–,–

SMILES,growth (T-47D breast),growth (BT-549 breast),growth (MDA-MB-435 melanoma),growth (SW-620 colon),growth (MCF7 breast),growth (HCT-116 colon),growth (HCC-2998 colon),growth (KM12 colon)
CC1=C(C#N)C(=O)NC(C)C1 (stereo not drawn),91.4%,101%,107%,106%,101%,110%,79.8%,107%
CCCCCc1cc[n+](CC(=O)c2ccc([N+](=O)[O-])cc2)cc1,56.7%,77%,68.2%,49%,43%,21.2%,58.1%,50%
COc1cc(NC(N)=NCCC(C)(C)c2ccc(C(F)(F)F)cc2)ncc1C#N,-2.85% (active),53.9%,17%,-0.0248% (active),-31.3% (active),-75.7% (active),-77.8% (active),15.4%
O=C(CSc1nc2ccccc2[nH]1)Nc1ccc(-c2nc3ccccc3s2)c(Cl)c1,-12.7% (active),47.4%,13.2%,22.1%,6.26% (active),-90.2% (active),95.3%,–
COc1ccc(Nc2nn3c(C)cc(C)nc3c2C(=O)Nc2ccc(C)cc2)c(OC)c1,87.7%,96.2%,105%,105%,101%,99%,94.2%,100%
O=C1/C(=C/c2ccc(Cl)cc2)CN(C(=O)CCN2CCC(=NO)CC2)C/C1=C\c1ccc(Cl)cc1,-37.2% (active),-88% (active),-94.7% (active),-61.1% (active),-53.3% (active),-48% (active),-76.1% (active),-86.1% (active)
COc1cc(/C=C/C(=O)/C=C/c2cc(OC)c3c(c2)OCO3)cc2c1OCO2,88.6%,84.3%,-21.2% (active),11.5%,19.8%,-93.9% (active),14.6%,-17.1% (active)
COc1cc(-c2ncn(/C=C\C(=O)OC(C)C)n2)cc(C(F)(F)F)c1,16.3%,-62.6% (active),-34.7% (active),0.254% (active),-24.5% (active),2.85% (active),-39.8% (active),0.0792% (active)
NC1N=C(SCC(=O)N2CCN(c3cc4c(cc3F)c(=O)c(C(=O)O)cn4C3CC3)CC2)NC(=O)/C1=C/c1ccc(Cl)cc1 (stereo not drawn),97.9%,122%,105%,104%,105%,101%,109%,107%
O=C(Nc1cccc(-n2cc(-c3ccncc3)c(-c3ccc(Cl)c(O)c3)n2)c1)Nc1cc(C(F)(F)F)cc(C(F)(F)F)c1,12.1%,-35.9% (active),-31.1% (active),3.32% (active),2.71% (active),-59.1% (active),-56.9% (active),-50.3% (active)
O=[N+]([O-])c1cnc(Sc2ccncn2)s1,-13.9% (active),103%,27.2%,-80.9% (active),31.5%,-48.5% (active),6.85% (active),75.9%
N=C(N)c1ccc(-c2ccc(-c3cncc4ccccc34)s2)cc1F,-63.3% (active),89.5%,-90.5% (active),-62.1% (active),-68.6% (active),-87.8% (active),-98.2% (active),-89.4% (active)
S=c1[nH]nc(-c2cc3ccc2CCc2ccc(cc2)CC3)n1-c1ccccc1,89.1%,108%,93.3%,97.5%,85.3%,88.1%,113%,98.2%
CCOC(=O)c1ccc2c(c1)nc(-c1ccc(OCc3ccccc3)c(OC)c1)n2-c1cc(C(C)(C)C)[nH]n1,65.5%,98.6%,85%,98%,63.1%,62.8%,91%,69.3%
O=C(c1c[nH]c(=O)c(-c2ccccc2)c1)c1ccccc1O,78.4%,93.2%,96.7%,92.6%,92.6%,90.5%,94.2%,89.6%
Cc1cc(N/N=C/c2nc(-c3ccc(Br)cc3)oc2C)c2cc(Cl)ccc2n1,95.8%,98.1%,16.8%,-8.11% (active),-55% (active),-16.5% (active),96.1%,84%

# Source: PubChem BioAssay (NCI)
